This is an account of results in ChEMBL document CHEMBL4513216, “Probing the Open Global Health Chemical Diversity Library for Multistage-Active Starting Points for Next-Generation Antimalarials” (ACS Infect Dis, 2020).

The whole screen tested about 65,000 compounds, of which about 2,100 (3.2%) showed an effect of 50% or more. The median lay at about -52%. This is one part of a sample in which strong results are shown more often than they occur.

This assay deals with Plasmodium falciparum. Nature of the assay: Screen against P. falciparum Asexual Blood Stage (ABS), at 5uM. Type of assay: functional, Dd2. The settings on record: tested at 5 uM.
Take `CS(=O)(=O)N1CCC(Nc2ccc(C#N)c(C(F)(F)F)c2)CC1`: the INHIBITION worked out at -14.2%.

For `Cc1noc(C)c1CN1CC[C@H]2O[C@@H](C(=O)N3CCCC3)CC[C@H]21`, the INHIBITION is listed as -58.1%.

With `COCCN1CC[C@H]2OCC[C@@H](C(=O)Nc3cccnc3)[C@@H]2C1`, the INHIBITION was -67.2%. With `Cc1ccc(-c2cn3c(n2)CO[C@@H](CNCc2nccn2C)C3)cc1`, the INHIBITION is 87.4%. Turning to `Clc1cccc(C2CCN(c3ncnc4c3CCNC4)C2)c1` (stereo not given), the INHIBITION is on record as 79.6%. The result for `CN(CCCOc1ccccc1)C(=O)c1csc(-c2nnc[nH]2)n1` reads 77.1%. Take `Cc1cc(S(=O)(=O)NCC2CNCCOC2)c(C)cc1Cl` (stereo not given): the INHIBITION worked out at 75.4%.

On to `CCCSCC(=O)N1C[C@@H]2CC[C@H]1CN(Cc1cccnc1)C2`, for which the INHIBITION is recorded as -60%. On to `CC1CCC2(CC1)NC(=O)c1cc(Br)ccc1-n1nnnc12` (stereo not given), for which the INHIBITION is given as -65.8%.

With `COCCO[C@@H]1C[C@H]2CN(C(=O)c3ccc(C)nc3)CCN2C1`, the INHIBITION stood at -15.2%. Turning to `c1cnc(NC[C@H]2OC[C@@H]3CCN(Cc4ccncc4)C[C@@H]32)nc1`, the INHIBITION is given as -102%. Turning to `CC(C)NC(=O)C1(Cc2ccccc2-c2ccccc2)CCCNC1` (stereo not given), the INHIBITION is 76.7%. The result for `Cc1c(C(C)NC2CCN(C(C)C)CC2)cnn1-c1ccc(F)cc1F` (stereo not given) reads 79.9%; that for `CN1C[C@@H]2COC[C@]2(C(=O)NCc2cccs2)C1`, -12.4%. Regarding `O=C(NC[C@H]1C[C@@H]2CCN1C[C@@H]2CN1CCCCC1)Nc1ccccc1`, the INHIBITION is -34.9%. With `COCCN(C)C(C)Cc1ccccc1OC` (stereo not given), the INHIBITION was determined as 23.6%. For the compound `CCN(CC)CCN1CCO[C@H]2[C@@H](OCc3ccncc3)CC[C@@H]21`, the INHIBITION was -18.1%. For the compound `Cc1cccnc1N1CC2(CCN(Cc3cccnc3)C2)C1`, the INHIBITION is -50.1%.

With `Cc1noc(C)c1CN1CC[C@H]2[C@H]1CCN2CC1CCOCC1`, the INHIBITION is -92%. The result for `COc1ccc(F)cc1CN1CCC(O)(CN2CCCCC2)C1` (stereo not given) reads 70.9%; that for `CC(C)c1cc(N(C)Cc2cc(C3CC3)on2)n2nccc2n1`, 80.3%. In the case of `CC(C)N(C)Cc1cncc2c1CCN(Cc1ccoc1)C2`, the INHIBITION is reported as -19.3%. The value for `Cc1oc(-c2ccco2)nc1CC(=O)N1CCN(CC(C)(C)O)CC1` was -109%; that for `COc1ccccc1C1(NCc2c(C)nc3c(C)cccn23)CCCC1` was 89.2%; that for `Cc1[nH]c2ccccc2c1-c1ccnc(NCCN2CCOCC2)n1` was 82.5%. For the compound `O=C(N1CCCC1)N1C[C@@H]2CC[C@H]1CN(Cc1ccncc1)C2`, the INHIBITION was -121%. Regarding `O=S(=O)(NCCN1CC=CC1)c1ccc(Cl)cc1`, the INHIBITION worked out at 76.2%. As to `c1ccc(CN2CCC3(CC2)CCN(Cc2cccs2)C3)nc1`, the INHIBITION was determined as 54.8%.

For `O=C(c1cn(Cc2ccccc2)c2ncccc12)N1CCCCC1`, the INHIBITION came to -11.9%.

As to `COc1cccc(CC(C)NC(=O)NCc2ccn(C)c2)c1` (stereo not given), the INHIBITION is -91.8%. Turning to `Cc1cc(C)c2cc(CNCc3ccco3)c3nn(C)c(=O)n3c2c1`, the INHIBITION was 75.5%. Take `Cc1cc(CN2CC[C@H]3C[C@H](C(=O)N(C)C)O[C@@H]3C2)no1`: the INHIBITION was -20.9%. Regarding `CCN1CCc2c(cccc2NC(=O)N(C)C2CCSC2)C1` (stereo not given), the INHIBITION is on record as -40.2%. The value for `CCS(=O)(=O)N1CCN(CCOC)c2ncccc2C1` was -58.7%; that for `c1ccc(O[C@H]2CC[C@H]3[C@H]2OCCN3Cc2nccs2)nc1` was -64.9%.

Regarding `Cc1noc(C)c1CN1CCO[C@H]2CNC[C@H]21`, the INHIBITION is recorded as -38.6%. Consider `COCCNC(=O)c1cn(C(C)(C)C)c2ncccc12`, for which the INHIBITION was -129%. With `COCC1CC2(CCN(c3ccccn3)CC2)CN1C(C)C` (stereo not given), the INHIBITION was -41%. Turning to `O=C(COc1cccc(F)c1)N1C[C@@H](O)[C@H](N2CCOCC2)C1`, the INHIBITION was determined as -17.5%.

With `COc1cc2nc(NCc3ccc(C)nc3)nc(N)c2cc1OC`, the INHIBITION is 90.6%.

`Cc1cn2c(n1)C(CNCC1=Cc3cc(Cl)ccc3OC1)CCC2` (stereo not given): the INHIBITION is given as 88.2%. The value for `CNC(=O)CN1CCC12CCN(C(=O)Cc1ccccc1)C2` (stereo not given) was -6.6%.

On to `Cc1cc(CN2C[C@@H]3COC[C@]3(COCc3csc(C)n3)C2)no1`, for which the INHIBITION is listed as -58.8%. The result for `COc1ccc(F)cc1C(=O)C1CCCN(Cc2ccc(C)s2)C1` (stereo not given) reads 17%; that for `CC(C)(C)n1ncc2c1NC(=O)CSC2c1ccc2c(c1)OCCO2` (stereo not given), -24.5%; that for `Cc1cc(NC2CC3(CCN(Cc4csc(C)n4)C3)C2)ncn1` (stereo not given), -142%. With `c1cnc(NCc2cncc3c2CCN(CC2CC2)C3)nc1`, the INHIBITION was -95%. The value for `Cc1nc(CNCc2c(C(C)C)nn(C)c2N2CCOCC2)cs1` was 71.7%; that for `O=C1CO[C@@H]2CN(CC3CCOCC3)C[C@H]2N1Cc1ccncc1` was -115%. In the case of `Cc1ccnc(OC[C@@]23CCO[C@@H]2CCN(C2CCC2)C3)n1`, the INHIBITION turned out to be -9.15%. For `O=C(c1cn(Cc2ccccc2)c2ncccc12)N1CCOCC1`, the INHIBITION is reported as -68.2%. Regarding `Cc1cc(F)ccc1CN1CCC(O)(CN2CCCCC2)C1` (stereo not given), the INHIBITION worked out at 78.8%. Consider `Cc1noc(C)c1CN1CCCC2(C1)CN(c1nccs1)CCO2` (stereo not given), for which the INHIBITION is recorded as 18.6%. Regarding `Cc1ccccc1CC(=O)N1C[C@@H](O)[C@H](N2CCN(C)CC2)C1`, the INHIBITION was -87.9%. On to `COc1ccc(CN2C[C@@H]3OCCN(c4ncccn4)[C@@H]3C2)cc1`, for which the INHIBITION is reported as -2.3%.

With `CC(C)c1cc(C(=O)N2CCN(C)[C@@H]3CS(=O)(=O)C[C@@H]32)no1`, the INHIBITION is recorded as -14.6%. Regarding `Cc1cccc(CN2CCN3C[C@H](Oc4cncnc4)C[C@H]3C2)n1`, the INHIBITION is given as -87%.

Take `CC(=O)N1CCC2(CC1)NC(=O)[C@H]1CN(Cc3cccnc3)C[C@H]12`: the INHIBITION worked out at -6.03%. The value for `COc1ncccc1CN1C[C@@H]2COC[C@]2(COCC2CC2)C1` was 33.8%; that for `CN(C)C(=O)[C@H]1CC[C@@H]2[C@@H](CCN2Cc2ccccn2)O1` was -43.5%; that for `COCCN1CCC2(COCc3cnc(N4CCOCC4)nc32)C1` (stereo not given) was -18.1%. Regarding `CCC1(CC)Cc2ccccc2-c2nc(CN(C)C)nc(O)c21`, the INHIBITION is listed as 74.6%. For `CN1CC=C(c2noc(CCC(=O)N3CCCC3)n2)CC1`, the INHIBITION is -71.4%. The value for `O=C(N1CCOCC1)[C@@]12CCO[C@@H]1CCN(Cc1ccncc1)C2` was -39.7%; that for `Cc1ccc(CN2CCO[C@H]3[C@H](OCc4cccnc4)CC[C@@H]32)o1` was -70.3%. The value for `CC(C)c1nccc([C@@H]2C[C@@H]3CCN(Cc4ccoc4)C[C@H]3O2)n1` was -35%; that for `COc1ccccc1CC(C)N(C)CCS(C)(=O)=O` (stereo not given) was 1.1%. The value for `O=C(c1c[nH]cn1)N1CCC(F)(F)C2(CCN(c3cccc(F)c3)C2)C1` (stereo not given) was 86.2%; that for `CN1CCO[C@H]2CN(C(=O)c3ccoc3)C[C@H]21` was -144%; that for `Cc1nc(CN2CCC23CCN(C(=O)c2ccncc2)CC3)cs1` was 2.76%. For the compound `CN(C)CCOCc1cncc2c1CCN(C1CCOC1)C2` (stereo not given), the INHIBITION is reported as -63.4%.

As to `O=C(c1c[nH]c2ncccc12)N(Cc1ccco1)C1CCCC1`, the INHIBITION is 87%. As to `Cc1cc(C)c2c(NCCC34CCCN3CCC4)ncnc2n1`, the INHIBITION stood at -48.6%. `COC1CCC[C@@H]2CN(Cc3csc(C)n3)C[C@H]12` (stereo not given in full): the INHIBITION is on record as 24.8%. As to `CCCc1nc(N(C)CCN2CCCCCC2)c2cnn(C)c2n1`, the INHIBITION is recorded as 92.9%.

Regarding `c1cnc(NC[C@@H]2CCC[C@@H]3CN(Cc4csnn4)C[C@@H]32)nc1`, the INHIBITION is recorded as 47.7%.

As for `Cc1cnc(N2CCCC3(CCCN(C)C3)C2)nc1` (stereo not given), the INHIBITION is listed as -9.73%. For the compound `CCO[C@@H]1CC[C@H]2[C@H]1OCCN2Cc1ccoc1`, the INHIBITION worked out at -43.3%.

Turning to `Cc1nn(-c2ncccn2)c2c1C(c1cnn(C)c1)SCC(=O)N2` (stereo not given), the INHIBITION stood at -15%. As for `Cc1nccc([C@H]2C[C@@H]3CCN(Cc4ccco4)C[C@H]3O2)n1`, the INHIBITION is given as -9.96%.

Turning to `CCOC(=O)N1CC2(CCNCC2)c2cc(Cl)ccc21`, the INHIBITION is listed as 78%.

`Cc1noc(C)c1CN1CC[C@H]2OCC[C@@]2(C(=O)N2CCCC2)C1`: the INHIBITION is on record as -28.8%. Regarding `Cc1cc(CN2CC[C@@H]3O[C@@H](c4nnc(C)o4)C[C@H]3C2)no1`, the INHIBITION is on record as -68.8%. With `O=C(Cc1ccccn1)N1CCN2C[C@H](Oc3cccc(F)c3)C[C@H]2C1`, the INHIBITION is given as -85.6%. For the compound `CN(C)CCCN(C)C1CCN(c2cccc(-c3cscn3)c2)CC1`, the INHIBITION is 81.2%. As to `Cc1nc(C2(NCC(=O)NC(=O)Nc3ccccc3)CCCCC2)no1`, the INHIBITION is on record as -126%.

On to `CC(Nc1ncnc2c1CCNC2)c1ccc2c(c1)CCCC2` (stereo not given), for which the INHIBITION came out at 71.2%. With `Cc1n[nH]c2c1C(c1ccc(O)cc1)SCC(=O)N2` (stereo not given), the INHIBITION turned out to be -12.2%. For the compound `COc1ccc(-n2cccn2)c(CN2CCOCC(CN(C)C)C2)c1` (stereo not given), the INHIBITION is recorded as 78.4%. Regarding `Cc1noc(C)c1CN1CCO[C@H]2CN(CC3CC3)C[C@H]21`, the INHIBITION was 26.3%. With `c1cc(CN2CCOCC3(CCN(C4CCOCC4)C3)C2)ccn1` (stereo not given), the INHIBITION came to -38.5%.

Regarding `Cc1cccc(CN2CC[C@@H]3[C@@H]2CCN3C(=O)Cc2ccsc2)n1`, the INHIBITION is on record as -115%.

Consider `CC(C)N1CCO[C@H]2CN(C(=O)c3ccncc3)C[C@H]21`, for which the INHIBITION is listed as -69.9%. Take `Cc1noc(C)c1CN1C[C@H](OCC(=O)N(C)C)[C@H]2OCCC[C@H]21`: the INHIBITION is -72.7%. The result for `Cc1ccc2c(n1)N(C)CCN(CCN1CCCC1)C2` reads -5.37%; that for `Fc1cccnc1O[C@@H]1CN(Cc2ccco2)[C@@H]2CCCO[C@@H]21`, -48.2%. `Oc1cccc(CN2C[C@@H]3CC[C@H]2CN(Cc2ccncc2)C3)c1`: the INHIBITION worked out at -31.9%. The result for `Clc1cccc(CNC2CCN(CCc3ccncc3)CC2)c1` reads 92.3%. As to `CCCN1CCCC(O)(c2nc(C)c(COc3ccccc3)s2)CC1` (stereo not given), the INHIBITION is given as 83.2%. Take `Clc1ccc(-c2ccc(C3CNCCO3)nc2)cc1` (stereo not given): the INHIBITION came out at 85.9%.
